Bioassay records deposited in PubChem BioAssay by National Center for Advancing Translational Sciences (NCATS).
An excerpt weighted towards active compounds, which were near 1.3% of everything screened.
SARS PLP yeast = SARS-CoV PLP inhibition in yeast. S. cerevisiae expressing SARS-CoV PLpro, growth rescue. 330,000 compounds, 0.19% hits. AID 485353. Potency, µM (highest dose often 32.9 µM), without a hit: at the highest dose activity, positive = growth rescue, usual class: activators; calls by dose curve; further: 0% is about no effect; nearly all actives have a fitted effect of over 55% in size
Vaccinia mCherry = inhibitors of vaccinia virus infection (mCherry reporter signal). Vaccinia virus mCherry reporter infection, fluorescence. AID 720579. 310,000 compounds, 0.63% hits. Potency, µM (top dose mostly 36.5 µM), for inactives: at the highest dose activity change, negative = inhibition, usual class: inhibitors; calls by dose curve; tested in A549 cells; further: on the % scale 0 is the no-effect control and ±100 the full control effect; nearly all actives have a fitted effect of over 35% in size
Vaccinia Venus = inhibitors of vaccinia virus (Venus reporter); AID 720580; 330,000 compounds, 0.46% hits; Vaccinia virus Venus reporter expression, fluorescence; Potency, µM (highest dose often 36.5 µM), for the others: at the top dose activity change, negative = inhibition, actives largely listed as inhibitors; calls by dose curve; tested in A549 cells; further: on the % scale 0 is the no-effect control and ±100 the full control effect; nearly all actives have a fitted effect of over 30% in size
AMA1 RON2 block = AMA1-RON2 (P. falciparum) interaction inhibition. 360,000 compounds, 0.2% hits. AlphaScreen AMA1-biotinylated RON2 peptide binding. Potency, µM (titrated, usually from 58.2 µM), inactives show at the highest dose activity change, negative = inhibition, hits mostly inhibitors. AID 720542;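 further: 0% = vehicle wells and -100% = peptide control; nearly all actives have a fitted effect of over 45% in size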
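AMA1 (3D7) with his tag at 25 nM final met compounds first, then biotinylated RON2 peptide at 25 nM; detection used donor plus acceptor beads, 10 µg/mL apiece, read by AlphaScreen after 30 min at room temperature.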
AmpC inh no detg = inhibitors of E. coli AmpC beta-lactamase without detergent. P00811. 330,000 compounds, 0.52% hits. AID 485341. Potency, µM (highest dose often 57.1 µM), inactives show at the top dose activity change, negative = inhibition, actives largely listed as inhibitors. AmpC nitrocefin hydrolysis, absorbance 480 nm, 0.0001% Triton;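 further: plate controls were no compound for no effect and no enzyme for full effect; nearly all actives have a fitted effect of over 20% in size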
Target sequence (P00811 whole entry, looked up): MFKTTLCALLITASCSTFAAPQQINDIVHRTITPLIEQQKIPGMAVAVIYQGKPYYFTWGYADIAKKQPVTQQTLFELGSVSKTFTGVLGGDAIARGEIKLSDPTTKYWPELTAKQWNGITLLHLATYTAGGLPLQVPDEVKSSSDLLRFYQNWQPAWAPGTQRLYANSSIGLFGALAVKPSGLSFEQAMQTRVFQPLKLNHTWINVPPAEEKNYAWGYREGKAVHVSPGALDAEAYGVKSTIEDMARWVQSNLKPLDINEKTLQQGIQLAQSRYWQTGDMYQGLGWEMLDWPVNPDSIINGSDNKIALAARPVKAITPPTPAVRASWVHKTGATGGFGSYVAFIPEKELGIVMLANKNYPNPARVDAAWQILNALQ
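AmpC (5.3 nM in the dispensed reagent) in 20 mM phosphate pH 7.0 with 0.01% (detergent screen) or 0.0001% Triton X-100 was preincubated with compounds for 15 min at room temperature. Nitrocefin was then added from an 800 uM solution, and hydrolysis was followed at 480 nm.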
AmpC inh detg = AmpC beta-lactamase inhibition with detergent present. Potency, µM (top dose mostly 114 µM), without a hit: at the top dose activity change, negative = inhibition, actives largely listed as inhibitors. 370,000 compounds, 0.041% hits. P00811. AmpC hydrolysis of nitrocefin, absorbance 480 nm, 0.01% Triton;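 further: 0% = no-compound wells and -100% = no-enzyme wells; nearly all actives have a fitted effect of over 25% in size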
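20 mM phosphate pH 7.0 + 0.01% (detergent screen) or 0.0001% Triton X-100; 5.3 nM AmpC reagent; cpd preinc 15 min RT; nitrocefin (800 uM stock) to start; A480 q20 s × 4 min; Activity was normalised to no-enzyme and no-compound control wells.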
Starred values were filed as active, the others as inactive; i = inactive; ? = inconclusive; nt = not tested or not shown; ! = a repeat was not active; [ ] = remark or other dose. Unless noted, the call rests on the fitted dose curve; in most records, active means well fitted curve in the direction sought with a large enough effect; inconclusive means small, poorly fitted or top-dose-only effect, or another doubt; inactive means no such curve, though single readings can be large; an effect the other way counts as inactive or inconclusive. Potency means the concentration at half of the fitted maximal effect.

SMILES | SARS PLP yeast | Vaccinia mCherry | Vaccinia Venus | AMA1 RON2 block | AmpC inh no detg | AmpC inh detg
NS(=O)(=O)c1ccc(NC(=O)N2c3ccccc3Sc3ccccc32)cc1 | -14% | -28% | -23% | -6% | 35µM* | -11%
FC(F)(F)c1cccc(NC(=S)Nc2cccc(NC(=S)Nc3cccc(C(F)(F)F)c3)n2)c1 | 0% | ? | 10% | 77% | 7.9µM* | -1%
Cc1cccc2nc(-c3ccccn3)c(Nc3ccc(F)cc3)n12 | nt | 10µM* | ? | nt | nt | 20%
CCCCCOc1ccc(Br)cc1/C(C)=N/NC1=NCCN1 | -41% | ? | 13µM* | 59% | -3% | 5%
O=C1C=C(c2ccccc2)C[C@H](c2cccs2)[C@H]1n1nnc([N+](=O)[O-])n1 | -99% | 14µM* | ? | -1%[2.32 µM] | -34% | -10%
O=C(Cc1nc2ccccc2s1)c1ccc(O)cc1O | -8% | nt | nt | nt | -23% | 0%
O=C(Nc1nccs1)c1cc2sccc2n1Cc1ccc(F)cc1 | 0% | i | -17% | 19% | 22µM* | -10%
Cc1ccc(NCC(=O)Nc2cccc(S(=O)(=O)N(C)C)c2)cc1S(=O)(=O)N1CCCCCC1 | -6% | ? | ? | -19% | -23% | 0%
O=S(=O)(O)c1cc(O)c2cc(Nc3ccccc3)ccc2c1 | nt | i | -9% | -20% | nt | nt
C/C(=N\NC(=S)NCc1ccccc1)c1ccc2ccccc2c1 | 25% | i | -2% | 11% | 25µM* | -1%
COc1ccc(NS(=O)(=O)c2cccc(C(=O)NNC(=O)c3ccc(Br)o3)c2)cc1 | -1% | ? | ? | 81% | -30% | ?
CN(C(=O)c1ccc(NC(=O)Cc2ccc(NC(=O)C3CCCN(C(=O)CCc4ccccc4)C3)cc2)cc1)C1CCCC1 (stereo not given) | nt | 10µM* | ? | 0% | nt | nt
Cc1c(C(=O)NCc2ccccc2Cl)sc2ncnc(NCC3CCCO3)c12 (stereo not given) | nt | -7% | 13% | nt | nt | nt
FCCCOc1ccc(-c2nccc(-c3ccc(Cl)cc3)n2)cc1 | 3% | nt | -9% | 10% | 0.11µM* | 5%
Nc1nc(N)c2cc(CNc3ccc(Cl)c(Cl)c3)ccc2n1 | nt | ? | 5.6µM* | ? | nt | nt
COc1ccc(N2CCN(C(=O)c3cc(-c4cc(OC)ccc4OC)nc4ccccc34)CC2)cc1 | -2% | -29% | -24% | 5µM* | 87% | 0%
Cc1ccc(/C=C(\C#N)c2nn(-c3ccccc3)c(N)c2C#N)cc1 | -18% | 10µM* | ? | -7% | -6% | 2%
COc1cc(OC)c(C(=O)C=Cc2ccc(OC)c(OC)c2)c(OC)c1 | nt | 10µM* | ? | 0% | nt | nt
CCC(=O)Nc1nc2c(s1)COc1ccccc1-2 | -11% | -18% | -11% | 13% | 2.8µM* | 4%
C=CC1CN2CCC1C[C@H]2C(O)c1ccnc2ccc(OC)cc12 (stereo not given in full) | nt | -18%[60.7 µM] | -7%[60.7 µM] | nt | nt | nt
COCC(=O)Nc1cc(C(=O)N2CCSCC2)cc2nc(-c3ccccc3)n(C)c12 | nt | 0% | -12% | nt | nt | nt
CC(=NCc1ccccc1)c1ccc(O)cc1O | nt | -24% | -3% | 30% | nt | nt
C(=C\c1ccccc1)/CN1CCN(C(c2ccnc3ccccc23)c2nnnn2C2CCCC2)CC1 (stereo not given) | nt | 14% | -14% | -5% | nt | nt
CCCCN(C)CCNC(=O)Cn1c(=O)sc2ccccc21 | 4% | nt | nt | -6% | -10% | ?
Nc1ccc2c(c1)C(=O)C(=O)c1ccccc1-2 | -44% | nt | 3.5µM* | -10% | -22% | 13%
SMILES | SARS PLP yeast | Vaccinia mCherry | Vaccinia Venus | AMA1 RON2 block | AmpC inh no detg | AmpC inh detg
CCOC(=O)/C(C)=C1\NC(C)(C)Cc2ccccc21 | 0% | nt | nt | -1% | ? | 25µM*
C=CCN(CC=C)Cc1cc(=O)oc2ccc3ccccc3c12 | nt | -4% | -21% | 30% | nt | nt
Cn1c(NC2CCCCC2)cc(=O)n(C)c1=O | 8% | -3% | -10% | 1% | -8% | ?
COc1c(O)cc(O)cc1O | nt | -23% | -16% | nt | nt | nt
COCC(=O)Nc1cc(C(=O)N2CC3(C)CC2CC(C)(C)C3)c2c(c1)nc(-c1ccncc1)n2C (stereo not given) | nt | -13% | -6% | nt | nt | nt
NC(=O)N/N=C\c1cc(Br)ccc1O | 10% | -13% | -17% | 62% | -15% | -6%
CN(N=Nc1nc[nH]c1C(N)=O)C1CCCCC1 | nt | 14% | -2% | -12% | nt | nt
CCOC(=O)c1cccc(NC(=O)C2CCN(S(=O)(=O)c3c(C)noc3/C=C/c3ccc(C)cc3)CC2)c1 | nt | ? | -27% | nt | nt | 32%
FC(F)(F)c1ccc(C2NCCc3sccc32)cc1 (stereo not given) | 0% | ? | -15% | -12% | 16% | -9%
COc1ccc(-c2nnc(Sc3nc4ccccc4o3)c3ccccc23)cc1 | 1% | 8.9µM* | 11µM* | -12% | -10% | -12%
O=C(CSc1nc(-c2ccc(F)cc2)nc2c1Cc1ccccc1O2)Nc1ccc(C(=O)O)cc1 | 1% | nt | nt | -9% | -32% | 63µM*
COc1ccccc1COCC(O)CNCC1(N2CCCCC2)CCCCC1 (stereo not given) | -3% | nt | nt | -24% | 0.14µM* | 0%
O=C(N[C@@H](Cc1ccccc1)C(=O)N[C@@H](Cc1ccccc1)C(=O)O)OCc1ccccc1 | -2% | -23% | 1% | 6% | -22% | -14%
CCn1c2ccccc2c2cc(NC(=O)COC(=O)Cc3cn4ccsc4n3)ccc21 | 3% | nt | 10µM* | -26% | -16% | -10%
Cc1cc(C(=O)Nc2ccc(N3CCCC3)c(Cl)c2)ccc1[N+](=O)[O-] | 1% | -21% | -18% | 22µM* | -29% | -7%
CCOC(=O)N1CCN(c2cc(=O)n(-c3ccc(C)cc3)c(=O)[nH]2)CC1 | 5% | i | -8% | 0% | -1% | -1%
COc1ccc(OC)c(NC(=O)c2oc3ccccc3c2NC(=O)C2CC2)c1 | -3% | nt | nt | 14% | -10% | -3%
C=CCc1c(C)nc(-c2ccccc2)nc1N/N=C(\C)c1ccccc1 | -18% | -11% | -9% | 4% | 28µM* | ?
